We go through five compounds from PubChem BioAssay.

Assay [1] is described as follows: binders of probe aFSTL3 on microarray, primary screen, stem cell growth factor project, biochemical, small-molecule microarray, fluorescence 635/667 (AID 1064).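 Also: measures binding of the biotinylated anti-FSTL3 antibody to printed compounds.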 The settings on record: higher = more signal.
Assay [2] in a line: binders from COS7 lysate, DM2A8 probe, primary screen, torsin A project, cell lysate, small-molecule microarray, fluorescence 635/667 (AID 1065). To be noted: higher = more signal, COS7 lysate expressing mutant human TOR1A.
Assay [3] can be described thus: binders of probe aFGF2 on microarray, primary screen, stem cell growth factor project, biochemical, small-molecule microarray, fluorescence 635/667 (AID 1067).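 Also: measures binding of biotinylated aFGF2 protein to printed compounds on slides; z-score merges feature fluorescence and signal-to-noise across triplicate slides.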 To be noted: higher = more signal.
Assay [4] can be described thus: binders of probe aFGF10 on microarray, primary screen, stem cell growth factor project, biochemical, small-molecule microarray, fluorescence 635/667 (AID 1071).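 Also: score merges 667 nm spot intensity and signal to noise from triplicate slides.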 To be noted: higher = more signal.
Assay [5] addresses Neurogenic locus notch homolog protein 2 (Homo sapiens) (UniProt Q04721). The assay can be described thus: Notch2 binders on small-molecule microarrays, primary screen, biochemical, small-molecule microarray, 635 nm fluorescence, stem cell growth factors (AID 1073). To be noted: Notch2 binding, higher = more signal.
The target of assay [6] is Pro-neuregulin-1, membrane-bound isoform (Homo sapiens) (UniProt Q02297). The assay can be described thus: NRG1 binders on small-molecule microarrays, primary screen, psychiatric disease protein project, biochemical, small-molecule microarray, fluorescence 635/667 (AID 1075).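 Also: score combines 667 nm spot fluorescence with signal to noise.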 To be noted: NRG1 binding, 635 nm fluorescence, higher = more signal.
Chain of Pro-neuregulin-1, membrane-bound isoform (Homo sapiens) (Q02297 whole entry, looked up, the tested form may be a part, canonical isoform): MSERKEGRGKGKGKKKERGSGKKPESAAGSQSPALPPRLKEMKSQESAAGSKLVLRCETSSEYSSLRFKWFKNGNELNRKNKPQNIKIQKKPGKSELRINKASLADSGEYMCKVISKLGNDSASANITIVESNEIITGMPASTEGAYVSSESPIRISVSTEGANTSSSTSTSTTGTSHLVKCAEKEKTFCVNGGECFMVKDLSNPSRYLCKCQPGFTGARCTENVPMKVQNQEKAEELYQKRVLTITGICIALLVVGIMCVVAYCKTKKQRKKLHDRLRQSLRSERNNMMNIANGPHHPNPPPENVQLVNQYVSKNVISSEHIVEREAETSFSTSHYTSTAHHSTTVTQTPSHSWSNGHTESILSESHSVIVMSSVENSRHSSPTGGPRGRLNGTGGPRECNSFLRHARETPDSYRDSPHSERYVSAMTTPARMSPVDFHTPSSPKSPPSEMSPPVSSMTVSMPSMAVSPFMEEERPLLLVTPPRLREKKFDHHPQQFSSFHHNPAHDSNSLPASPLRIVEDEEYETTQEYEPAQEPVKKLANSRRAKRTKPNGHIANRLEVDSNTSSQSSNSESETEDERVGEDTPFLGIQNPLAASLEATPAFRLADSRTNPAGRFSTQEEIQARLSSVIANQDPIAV
For assay [7], the system named is Neuregulin-1 EGF-like domain. The assay can be described thus: binders of neuregulin-1 EGF-like domain, primary screen, biochemical, small-molecule microarray, 635 nm fluorescence (AID 1081).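 Also: binding of the protein to compounds printed on small-molecule microarray slides.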 The settings on record: small-molecule microarray binding, higher = more signal.
A short description of assay [8]: FRG1 promoter luciferase signal modulators, primary screen, FRG1 inhibition for FSHD, cell-based, C2C12 myotubes, firefly/Renilla luciferase, luminescence (AID 1084). The settings on record: higher = more signal, called active from +8 up or from −8 down.
A short description of assay [9]: binders of probe aFST on microarray, primary screen, stem cell growth factor project, biochemical, small-molecule microarray, fluorescence 635/667 (AID 1086).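 Also: score merges 667 nm fluorescence with signal-to-noise of each printed compound spot.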 The settings on record: higher = more signal.
Assay [10] in a line: binders of probe aHhip on microarray, primary screen, stem cell growth factor project, biochemical, small-molecule microarray, fluorescence 635/667 (AID 1087).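 Also: score merges spot fluorescence at 667nm with spot signal to noise ratio.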 To be noted: higher = more signal.
Assay [11] deals with PRMT1 (protein arginine N-methyltransferase 1). The experiment in a line: PRMT1 binders on small-molecule microarrays, primary screen, biochemical, small-molecule microarray, 635 nm fluorescence (AID 1088).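 Also: binding of Prmt1 protein to compounds spotted on small-molecule microarray slides.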 The settings on record: small-molecule microarray binding, higher = more signal.
Assay [12] is described as follows: yeast growth modulation, basal conditions, primary screen, YJM789 clinical isolate, OD600, 24 h (AID 1089).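 Also: growth of clinical yeast isolate S. cerevisiae YJM 789 seeded 1000 cells per well; test concentration not given here.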 To be noted: S. cerevisiae YJM789 growth, higher = more signal, called active from +8 up or from −8 down.
Assay [13] can be described thus: fission yeast growth modulation, primary screen, strain 972, OD600, 24 h, no modulator (AID 1090).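 Also: basal condition with compound alone and no growth modifier present; test concentration not given here.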 The settings on record: S. pombe 972 growth, higher = more signal, called active from +8 up or from −8 down.
Assay [14] can be described thus: S. cerevisiae growth modulation with rapamycin, primary screen, strain BY4716, OD600, 96 h (AID 1091). Also: test concentration not given here. The settings on record: higher = more signal, called active from +8 up or from −8 down.
The target in assay [15] is Torsin-1A-interacting protein 2 (Homo sapiens) (UniProt Q8NFQ8). The assay can be described thus: LULL1 binders on small-molecule microarray, primary screen, cell lysate, human LULL1 lysate, 635/667 nm fluorescence (AID 1092).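 Also: probe is lysate of COS7 cells overexpressing human LULL1; score merges per-feature 667 nm fluorescence with signal-to-noise.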 To be noted: hLULL1 lysate binding, 635 nm fluorescence, higher = more signal.
Chain of Torsin-1A-interacting protein 2 (Homo sapiens) (Q8NFQ8 whole entry, looked up): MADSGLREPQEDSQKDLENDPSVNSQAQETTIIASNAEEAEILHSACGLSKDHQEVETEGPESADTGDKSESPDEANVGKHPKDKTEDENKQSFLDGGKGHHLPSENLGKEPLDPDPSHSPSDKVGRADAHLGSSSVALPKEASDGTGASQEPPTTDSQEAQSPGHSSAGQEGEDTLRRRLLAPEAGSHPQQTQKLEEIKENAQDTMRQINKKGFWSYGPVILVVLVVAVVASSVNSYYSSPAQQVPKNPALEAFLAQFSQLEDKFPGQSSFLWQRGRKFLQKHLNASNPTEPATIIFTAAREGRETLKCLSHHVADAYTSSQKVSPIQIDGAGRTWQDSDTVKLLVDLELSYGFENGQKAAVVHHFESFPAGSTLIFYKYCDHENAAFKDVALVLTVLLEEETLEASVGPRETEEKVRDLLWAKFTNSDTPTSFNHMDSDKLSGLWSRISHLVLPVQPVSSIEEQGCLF
The nature of assay [16]: E. coli growth modulation, two-sided OD650, primary screen, E. coli filamentation project, strain DRC41, 24 h (AID 1093).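 Also: MC1000 strain lacking acrAB efflux and sulA so SOS filamentation is blocked; test concentration not given here.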 The settings on record: OD650, 24 h, higher = more signal, called active from +8 up or from −8 down.
Assay [17] can be described thus: small-molecule microarray binders of probe aLefty2, primary screen, biochemical, biotinylated probe, 635/667 nm fluorescence (AID 1094).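 Also: score merges spot fluorescence near 667 nm with spot signal-to-noise ratio.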 The settings on record: higher = more signal.
The test system of assay [18] is Noggin (protein binding on small-molecule microarray). The assay can be described thus: Noggin binders on small-molecule microarray, primary screen, biochemical, 635/667 nm fluorescence (AID 1095).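 Also: score merges 667 nm feature fluorescence with signal to noise over triplicate slides.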 The settings on record: 635 nm fluorescence, higher = more signal.
For assay [19], the target named is Neurogenic locus notch homolog protein 3 (Homo sapiens) (UniProt Q9UM47). The assay can be described thus: NOTCH3 binders on small-molecule microarray, primary screen, biochemical, 635/667 nm fluorescence (AID 1096). To be noted: NOTCH3 binding, 635 nm fluorescence, higher = more signal.
Chain of Neurogenic locus notch homolog protein 3 (Homo sapiens) (Q9UM47 whole entry, looked up): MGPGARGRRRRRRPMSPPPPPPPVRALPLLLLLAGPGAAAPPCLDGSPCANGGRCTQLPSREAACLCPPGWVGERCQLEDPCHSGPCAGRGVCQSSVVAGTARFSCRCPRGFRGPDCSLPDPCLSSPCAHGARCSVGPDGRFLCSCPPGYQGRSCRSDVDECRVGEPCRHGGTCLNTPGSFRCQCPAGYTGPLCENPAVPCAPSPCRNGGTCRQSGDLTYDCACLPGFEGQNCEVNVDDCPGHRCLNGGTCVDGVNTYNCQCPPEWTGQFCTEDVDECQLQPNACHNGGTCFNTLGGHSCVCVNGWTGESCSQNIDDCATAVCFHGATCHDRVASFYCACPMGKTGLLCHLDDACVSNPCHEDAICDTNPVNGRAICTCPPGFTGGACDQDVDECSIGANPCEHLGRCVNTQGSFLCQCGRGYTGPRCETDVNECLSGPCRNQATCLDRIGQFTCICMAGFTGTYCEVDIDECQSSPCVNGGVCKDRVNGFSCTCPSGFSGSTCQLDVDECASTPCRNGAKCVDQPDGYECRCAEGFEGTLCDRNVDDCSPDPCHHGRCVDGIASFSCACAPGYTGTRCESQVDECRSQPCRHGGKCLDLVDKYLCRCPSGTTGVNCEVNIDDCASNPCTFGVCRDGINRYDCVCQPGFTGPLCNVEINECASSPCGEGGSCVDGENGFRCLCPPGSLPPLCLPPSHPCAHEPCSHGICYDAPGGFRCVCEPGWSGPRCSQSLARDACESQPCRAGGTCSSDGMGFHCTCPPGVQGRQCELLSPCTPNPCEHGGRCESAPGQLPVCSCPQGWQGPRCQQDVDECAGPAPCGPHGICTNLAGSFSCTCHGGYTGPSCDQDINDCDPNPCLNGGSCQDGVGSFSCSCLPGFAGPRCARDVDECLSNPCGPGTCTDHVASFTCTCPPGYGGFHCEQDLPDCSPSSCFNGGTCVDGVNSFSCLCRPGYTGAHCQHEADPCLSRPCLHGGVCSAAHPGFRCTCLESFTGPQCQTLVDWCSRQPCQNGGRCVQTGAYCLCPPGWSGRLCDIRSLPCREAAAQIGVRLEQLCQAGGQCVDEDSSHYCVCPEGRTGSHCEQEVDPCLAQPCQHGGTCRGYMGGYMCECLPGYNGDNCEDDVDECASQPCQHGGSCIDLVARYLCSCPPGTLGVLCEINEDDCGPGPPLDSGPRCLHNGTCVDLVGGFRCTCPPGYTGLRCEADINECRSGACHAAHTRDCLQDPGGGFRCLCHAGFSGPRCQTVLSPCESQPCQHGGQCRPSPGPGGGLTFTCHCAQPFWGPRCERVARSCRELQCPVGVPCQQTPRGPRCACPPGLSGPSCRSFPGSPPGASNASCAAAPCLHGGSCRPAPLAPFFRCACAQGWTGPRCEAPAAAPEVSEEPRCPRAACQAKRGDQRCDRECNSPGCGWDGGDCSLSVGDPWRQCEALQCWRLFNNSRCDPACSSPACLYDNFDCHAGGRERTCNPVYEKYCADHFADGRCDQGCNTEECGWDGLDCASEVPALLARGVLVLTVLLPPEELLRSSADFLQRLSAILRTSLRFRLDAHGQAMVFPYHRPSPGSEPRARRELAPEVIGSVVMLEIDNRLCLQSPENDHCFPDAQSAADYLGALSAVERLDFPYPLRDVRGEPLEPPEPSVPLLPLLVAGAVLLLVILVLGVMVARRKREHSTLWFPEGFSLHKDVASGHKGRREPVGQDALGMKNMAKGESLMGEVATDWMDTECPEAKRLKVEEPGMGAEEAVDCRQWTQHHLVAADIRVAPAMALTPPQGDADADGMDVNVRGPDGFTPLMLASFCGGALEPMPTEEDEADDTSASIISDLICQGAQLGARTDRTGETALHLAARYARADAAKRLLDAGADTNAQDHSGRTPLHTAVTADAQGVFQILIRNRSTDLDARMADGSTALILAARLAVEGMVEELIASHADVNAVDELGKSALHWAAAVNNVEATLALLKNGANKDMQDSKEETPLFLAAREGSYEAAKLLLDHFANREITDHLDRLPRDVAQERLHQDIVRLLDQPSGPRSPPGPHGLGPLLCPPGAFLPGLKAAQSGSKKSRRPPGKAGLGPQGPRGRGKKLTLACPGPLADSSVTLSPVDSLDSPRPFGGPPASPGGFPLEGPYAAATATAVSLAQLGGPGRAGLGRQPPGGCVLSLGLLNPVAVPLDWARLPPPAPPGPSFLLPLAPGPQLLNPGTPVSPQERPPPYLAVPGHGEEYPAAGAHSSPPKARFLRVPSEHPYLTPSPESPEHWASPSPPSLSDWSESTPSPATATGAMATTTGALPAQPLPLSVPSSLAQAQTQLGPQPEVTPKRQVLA
Assay [20] can be described thus: small-molecule microarray binders of probe aEGFR, primary screen, biochemical, biotinylated probe, 635/667 nm fluorescence (AID 1097).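 Also: probe is a biotinylated anti-EGFR antibody binding compounds printed on slides; score combines fluorescence near 667 nm and signal to noise of each spot.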 To be noted: higher = more signal.

The source made the active and inactive calls.

With `C[C@@]1([C@@H](NC(=O)c2cccs2)c2ccc(-c3ccccc3)cc2)C[C@H]1C1CCCCC1`, the composite z-score in [1] was -0.11; in assay [2], -1.29; in assay [3] it was -0.428; in assay [4], -0.376; in assay [5], -0.41; in [6], 0.783. In addition, the composite z-score in assay [7] is -0.253; in [9], -0.232; in assay [10], -0.523; in assay [11], -1.61; in assay [15] it was 2.95; in assay [17], -0.288. Moreover, the composite z-score in [18] is -0.786; in assay [19], -1.31; in assay [20], -0.239. For the same compound, the z-score was 2.66 (inactive) in [8]; 1.53 (inactive) in assay [12]; -0.584 (inactive) in assay [13]; -0.578 (inactive) in assay [14]; -0.474 (inactive) in [16].

For the compound `COC(=O)[C@@]1(Cc2ccccc2)[C@H]2c3cc(C(=O)N(C)C)n(Cc4ccc(O)c(OC)c4)c3C[C@H]2CN1C(=O)c1ccccc1`, the composite z-score in assay [1] came to 0.709; in assay [2], 1.36; in [3], 0.0487; in assay [4], 0.523; in assay [5], 1.56; in assay [6], 0.934. The composite z-score in assay [7] is 1.24; in [9] it was 1.91; in assay [10], 2.58; in assay [11], 1.18; in assay [15], 2.74; in [17] it was -0.0203. Also, the figures for the composite z-score in assay [18], in [19] and in assay [20] were -0.372, 0.895 and 0.38, respectively. Further, the z-score in assay [8] is 3.26 (inactive); in assay [12], 0.473 (inactive); in assay [13], -0.455 (inactive); in assay [14] it was 0.836 (inactive); in assay [16], 0.195 (inactive).

As to `O=C1NC(=O)C2C1C=CC(C(O)CCc1ccccc1)N2Nc1ccccn1` (stereo not given), the composite z-score in [1] was 0.313; in assay [2] it was 0.478; in [3], -0.0881; in assay [4], 0.0386; in [5], 1.07; in assay [6], 1.19. For the same compound, the composite z-score in assay [7] is 0.83; in assay [9] it was 0.172; in assay [10] it was -0.407; in assay [11], 0.509; in [15] it was 1.51; in [17], -0.0719. Also, the composite z-score is 0.103 in assay [18], 0.312 in assay [19] and -0.0659 in [20]. Moreover, the z-score in [8] is -0.338 (inactive); in assay [12], -0.974 (inactive); in assay [13] it was 1.51 (inactive); in assay [14], -0.312 (inactive); in [16], -0.581 (inactive).

On to `C=C(C(=O)CC[C@H](OC(=O)c1cccnc1)c1ccc(OCCO)cc1)C(C)C`, for which the composite z-score in assay [1] is -0.241; in [2] it was 1.43; in [3], 0.0612; in assay [4], 0.404; in assay [5] it was 0.539; in [6], 0.19. For the same compound, the composite z-score in assay [7] was 1.2; in [9], 0.995; in [10], 0.0881; in assay [11] it was 1.55; in assay [15] it was 1.76; in [17] it was -0.0961. Further, the composite z-score in assay [18] was 0.986; in [19], 0.717; in [20] it was -0.0362. Besides, the z-score in assay [8] was 1.14 (inactive); in [12] it was 0.366 (inactive); in assay [13], -1.54 (inactive); in [14] it was 0.905 (inactive); in assay [16], -0.388 (inactive).

In the case of `C=CCOC(=O)[C@@H]1[C@H]2C(=O)O[C@H](c3ccccc3)[C@H](c3ccccc3)N2[C@H](c2ccc(OCCOC(=O)[C@@H]3C[C@@H]4C(=O)N5CCC[C@H]5C(=O)N4[C@@H]3c3cccc(OCCO)c3)cc2)[C@@]12C(=O)Nc1ccc(I)cc12`, the composite z-score in assay [1] was -0.396; in [2] it was 0.313; in [3] it was -0.0927; in assay [4], 0.0951; in [5] it was 0.115; in [6], 0.311. Further, the composite z-score in assay [7] is 1.17; in assay [9] it was 0.252; in [10], -0.236; in assay [11], 1.55; in [15] it was 2.49; in assay [17] it was -0.0756. The composite z-score in assay [18] is 1.9; in assay [19] it was 1.11; in assay [20] it was -0.0387. For the same compound, the z-score in assay [8] was 0.184 (inactive); in assay [12], 0.581 (inactive); in [13] it was 1.05 (inactive); in assay [14] it was 2.18 (inactive); in assay [16], 0.949 (inactive).
